# Screening results from PubChem BioAssay.
# This excerpt belongs to a sample that is enriched for hits.
# T cruzi growth-1: inhibitors of T. cruzi proliferation | T. cruzi beta-gal in NIH3T3, GalScreen luminescence, 90 h | inhibition, % at 8.34 µM | 77,000 tested, 5.9% active;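 active = mean inhibition above about 93%, with at least 55% of replicates each passing it, limit read from the data, passing the limit was not always enough; inconclusive = only one of those two conditions holds; inactive = neither condition holds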
# C diff HTS: inhibitors of Clostridium difficile growth. Clostridium difficile clinical isolate growth, OD600, 24 h; stronger effect = lower value. growth activity, negative = inhibition, % at 16 µg/mL (by protocol). 86,000 tested, 0.25% active. AID 1259249;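 active = mean growth activity at or below -80% and every replicate also at or below -80%; inconclusive = mean at or below -80% but some replicate above -80%; inactive = mean growth activity above -80%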;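 also: 0% = DMSO wells and -100% = levofloxacin 16 µg/mL wells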
# T cruzi growth-2: Trypanosoma cruzi proliferation inhibition; 5,600 tested, 72% active; shares compounds with T cruzi growth-1; AID 651739; T. cruzi beta-gal in NIH3T3, GalScreen luminescence, 90 h; inhibition, % at 8.35 µM;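 active = mean replicate inhibition above about 95% and at least 55% of replicates individually reaching it, limit read from the data; inconclusive = only one of the two criteria is met; inactive = neither criterion is met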
# T cruzi growth-3: inhibitors of T. cruzi proliferation | shares compounds with T cruzi growth-1 | T. cruzi beta-gal in NIH3T3, GalScreen luminescence, 90 h | inhibition, % at 2.09 µM | 5,600 tested, 21% active;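 active = mean inhibition above about 95%, with at least 55% of replicates also reaching it, limit read from the data; inconclusive = meets just one of the two conditions; inactive = meets neither condition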;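 also: plate controls were neutral control median for no effect and positive control median for full effect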
# 3T3 cytotox: kills mouse NIH/3T3 fibroblasts; shares compounds with T cruzi growth-1; NIH/3T3 viability, CellTiter-Glo ATP luminescence, 90 h; cytotoxicity (signal decrease), % at 8.35 µM; 5,600 tested, 14% active; AID 651742;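 active = mean signal decrease across replicates above about 35% based on untreated-well scatter, with enough replicates individually passing, limit read from the data; inconclusive = no rule stated though some were filed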;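 also: 0% = median of neutral control wells and 100% = median of positive control wells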
# 3T3 cytotox 2: NIH/3T3 (mouse) viability loss; shares compounds with T cruzi growth-1; NIH/3T3 viability, CellTiter-Glo ATP luminescence, 90 h; inhibition, % at 24.9 µM; 5,600 tested, 56% active; AID 651744;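 active = mean loss of cell viability signal at or above a set limit, and enough replicates individually reaching it; inconclusive = meets only the mean limit or only the replicate share; inactive = meets neither condition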;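 also: 0% = median of neutral control wells and 100% = median of positive control wells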
# Numbers without * were called inactive; ? = inconclusive; · = no result shown.
SMILES,T cruzi growth-1,C diff HTS,T cruzi growth-2,T cruzi growth-3,3T3 cytotox,3T3 cytotox 2
C[C@@H]1CN([C@@H](C)CO)S(=O)(=O)c2ccc(/C=C/c3ccccc3)cc2O[C@H]1CN(C)Cc1cncnc1,121.2*,-7.4,111.7*,97.3*,53.7*,61.1*
CN1C(=O)c2cc(NC(=O)c3cnccn3)ccc2OC[C@@H]2O[C@H](CC(=O)N[C@H]3CCN(Cc4ccccc4)C3)CC[C@@H]21,109.5*,-4.1,95.2*,?,-13.3,1.7
CN(C)C(=O)c1cccc(-c2ccc([C@@H]3[C@H]4CN(C(=O)C5CCCC5)CCCCN4[C@H]3CO)cc2)c1,80.0,-9.3,·,·,·,·
O=C(NC1Cc2ccccc2C1)[C@H]1N[C@H]2c3ccc(C4=CCCCC4)c(=O)n3C[C@H]2[C@@H]1CO,22.6,-1.1,·,·,·,·
C[C@@H]1CN([C@H](C)CO)S(=O)(=O)c2ccc(C3=CCCCC3)cc2O[C@@H]1CN(C)C(=O)C1CCCCC1,127.0*,-11.3,95.9*,92.2,30.5,102.2*
Cc1ccccc1S(=O)(=O)N(C)C[C@H]1OCc2ccccc2-c2ccccc2C(=O)N([C@@H](C)CO)C[C@H]1C,91.7,1.3,·,·,·,·
COc1ccc(NC(=O)Nc2ccc3c(c2)C(=O)N([C@H](C)CO)C[C@@H](C)[C@@H](CN(C)S(=O)(=O)c2ccc(OC)cc2)OCCCC[C@H](C)O3)cc1,-59.9,0.3,·,·,·,·
O=C(C[C@@H]1CC[C@H]2[C@@H](COC[C@@H](O)CN2S(=O)(=O)c2cccc(Cl)c2)O1)Nc1ccccc1,-4.2,12.1,·,·,·,·
CCCC#Cc1ccc([C@H]2[C@H](CO)N3CCCCN(CC4CCOCC4)C[C@@H]23)cc1,128.7*,5.4,86.7,46.9,15.9,76.7*
CN(C)CCCNC(=O)[C@@H]1[C@@H](CO)[C@@H]2Cn3c(ccc(-c4ccccc4)c3=O)[C@H]1N2C,-5.3,-1.0,·,·,·,·
C[C@H](CO)N1C[C@H](C)[C@@H](CN(C)Cc2ccc3c(c2)OCO3)OCCCC[C@H](C)Oc2ccc(NC(=O)Nc3ccc4c(c3)OCO4)cc2C1=O,90.8,·,·,·,·,·
C[C@@H]1CCCCO[C@@H](CN(C)C(=O)C2CCCCC2)[C@H](C)CN([C@H](C)CO)C(=O)c2cc(NC(=O)Nc3ccc(C(F)(F)F)cc3)ccc2O1,100.0,12.5,·,·,·,·
CCCNC(=O)[C@@H]1[C@@H](CO)[C@@H]2Cn3c(ccc(C4=CCCC4)c3=O)[C@H]1N2Cc1ccncc1,-1.0,-2.9,·,·,·,·
CCCN1C[C@@H](C)[C@@H](OC)CN(C)C(=O)c2ccc(NC(=O)c3cccc(F)c3)cc2OC[C@@H]1C,38.4,·,·,·,·,·
COc1ccccc1-c1ccc([C@@H]2[C@H](CO)N3CCCCN(C(=O)NC4CCCC4)C[C@@H]23)cc1,54.0,23.4,·,·,·,·
CC(C)NC(=O)N(C)C[C@@H]1Oc2cc(-c3cncnc3)ccc2S(=O)(=O)N([C@@H](C)CO)C[C@@H]1C,-2.9,2.2,·,·,·,·
COCCNC(=O)[C@@H]1[C@@H](CO)[C@@H]2Cn3c(ccc(-c4ccc(F)cc4)c3=O)[C@H]1N2C(=O)NC(C)C,20.4,-2.4,·,·,·,·
O=C(NCC[C@@H]1CC[C@@H](NS(=O)(=O)c2cccc(Cl)c2)[C@H](CO)O1)c1cnccn1,58.7,-5.5,·,·,·,·
CC(C)CC#Cc1cnc2c(c1)C(=O)N([C@@H](C)CO)C[C@@H](C)[C@@H](CN(C)C(=O)c1cccc(F)c1)O2,·,-10.7,·,·,·,·
COc1ccccc1NC(=O)N[C@H]1CC[C@H](CC(=O)N2CCC(Cc3ccccc3)CC2)O[C@@H]1CO,·,-11.0,·,·,·,·
C[C@@H]1CCCCO[C@H](CN(C)C(=O)C2CCCCC2)[C@@H](C)CN([C@@H](C)CO)C(=O)c2cc(NC(=O)Nc3ccc(C(F)(F)F)cc3)ccc2O1,120.5*,7.3,97.8*,106.2*,-13.1,-8.4
C[C@H]1CCCCO[C@H](CN(C)C(=O)Nc2ccc(C(F)(F)F)cc2)[C@@H](C)CN([C@@H](C)CO)C(=O)c2cc(NC(=O)Nc3cccc4ccccc34)ccc2O1,103.3*,-18.9,109.4*,108.6*,13.9,23.6
C[C@H](CO)N1C[C@H](C)[C@H](CN(C)S(=O)(=O)c2ccc(Cl)cc2)OCCCC[C@H](C)Oc2ccc(NC(=O)Cc3ccccc3)cc2C1=O,105.4*,3.3,99.9*,108.9*,-10.9,11.1
C[C@@H]1CCCCO[C@H](CN(C)C(=O)NC2CCCCC2)[C@H](C)CN([C@H](C)CO)C(=O)c2cc(NS(=O)(=O)c3ccccc3)ccc2O1,105.6*,7.0,72.5,37.5,-8.1,-23.5
Cc1cccc(-c2ccc([C@@H]3[C@@H](CO)N4CCCCN(C(=O)NC(C)C)C[C@H]34)cc2)c1,51.3,-20.3,·,·,·,·
SMILES,T cruzi growth-1,C diff HTS,T cruzi growth-2,T cruzi growth-3,3T3 cytotox,3T3 cytotox 2
Cc1ccc(S(=O)(=O)Nc2ccc3c(c2)C(=O)N([C@@H](C)CO)C[C@@H](C)[C@@H](CN(C)CC2CCCCC2)OCCCC[C@@H](C)O3)cc1,70.0,-12.7,·,·,·,·
CCCN1C[C@@H](C)[C@@H](OC)CN(C)C(=O)c2cc(NC(=O)c3cnccn3)ccc2OC[C@@H]1C,-19.6,·,·,·,·,·
Cc1ccc(S(=O)(=O)N(C)C[C@H]2Oc3ccc(NC(=O)Nc4ccc(F)cc4)cc3C(=O)N([C@@H](C)CO)C[C@H]2C)cc1,56.2,7.4,·,·,·,·
Cc1cccc(-c2ccc([C@@H]3[C@@H](CO)N4CCCCN(C(=O)c5ccc6c(c5)OCO6)C[C@H]34)cc2)c1,106.4*,-0.1,103.9*,35.2,26.3,103.4*
C[C@@H]1CCCCO[C@@H](CN(C)Cc2ccc3c(c2)OCO3)[C@@H](C)CN([C@@H](C)CO)C(=O)c2cc(NS(=O)(=O)c3ccc(Cl)cc3)ccc2O1,93.4,·,·,·,·,·
C[C@H](CO)N1C[C@H](C)[C@@H](CN(C)S(=O)(=O)c2ccc(Cl)cc2)OCCCC[C@H](C)Oc2ccc(NS(=O)(=O)c3ccc(F)cc3)cc2C1=O,98.2,5.0,·,·,·,·
COC(=O)[C@@H]1[C@@H](CO)[C@@H]2Cn3c(ccc(-c4ccccc4)c3=O)[C@@H]2N1Cc1cccc(F)c1,?,8.8,25.8,-16.8,-8.2,-1.2
CCC(=O)N(C)C[C@@H]1Oc2ncc(-c3ccccc3F)cc2C(=O)N([C@@H](C)CO)C[C@H]1C,54.7,-4.6,·,·,·,·
Cc1ccc(S(=O)(=O)N2CC[C@@H]3[C@H](CO)Nc4ccc(-c5ccccc5F)cc4[C@@H]32)cc1,111.9*,-5.6,101.7*,110.3*,40.4*,59.9*
COc1ccc(S(=O)(=O)N(C)C[C@@H]2OCCCC[C@H](C)Oc3ccc(NC(=O)Nc4c(C)noc4C)cc3C(=O)N([C@H](C)CO)C[C@@H]2C)cc1,25.3,-3.0,·,·,·,·
